Measured values taken from PubChem BioAssay.
Records with an inconclusive call do not appear. The source made the active and inactive calls.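 How the source made its calls, unless noted: active means compounds that lower survival of HCT116 colon cancer cells in the luminescence readout, no numeric limit stated; inactive means the rest.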

Columns and labels:
[1] = system: Neuropilin-2 / VEGF-C interaction (human); test: small molecules blocking Neuropilin-2/VEGF-C interaction – biochemical, microplate binding format, z-score (AID 743281; call rule not given here); conditions: microplate NRP2/VEGF-C binding assay; stronger effect = lower value
[2] = stimulators of insulin release from INS-1E, primary screen, cell-based, 5 mM glucose, NPC library (AID 1117329;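 active means compound raises insulin release from rat beta cells at 5 mM glucose, no numeric limit stated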; further: reference of the scale not given here); conditions: rat INS-1E insulin secretion, at 10 µM, stronger effect = higher value
[3] = growth inhibition of GSK3B-pretreated HCT116 cells – cell-based, CellTiter-Glo, 0.2 to 20 µM (AID 1117336;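 active means compounds lowering colon cancer cell viability after pretreatment blocking the GSK3B kinase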); conditions: HCT116 viability after GSK3B inhibitor, at 20 µM, stronger effect = higher value
[4] = inhibition of endothelial tube formation, primary screen, imaging, VEGF stimulated, CD31 staining, tube area, NPC library (AID 1117340;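 active means compound that reduces growth-factor-driven endothelial tube area in a mixed cell culture, no cutoff stated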); conditions: VEGF-stimulated ADSC/ECFC co-culture, at 10 µM, stronger effect = higher value
[5] = GLP1 release stimulators, primary, NCI-H716, NPC library (AID 1117341;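 active means compound raises GLP1 secretion from the human gut endocrine cells, with no numeric limit stated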; further: reference of the scale not given here); conditions: NCI-H716 cells, at 10 µM, stronger effect = higher value
[6] = HCT116 colon cancer cell growth inhibition, primary screen, CellTiter-Glo luminescence, NPC library (AID 1117342); conditions: at 20 µM (top of the series)
[7] = reduced SW480 viability measured with CellTiter-Glo, NPC library, primary (AID 1117343;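 active means compounds that lower viability of the colon cancer cells in the luminescence readout, with no numeric limit stated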); conditions: CellTiter-Glo luminescence; at 20 µM (top of the series) unless noted
[8] = NPC library primary testing for decreased DLD-1 cell viability via CellTiter-Glo (AID 1117346;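 active means compounds that lower survival of DLD-1 colon cancer cells in the luminescence readout, no cutoff given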); conditions: DLD-1 viability, CellTiter-Glo luminescence; at 20 µM (top of the series)
[9] = viability loss in pontine glioma line – cell-based, SU-DIPG-XVII, MIPE5.0, CellTiter-Glo, qHTS, dose response (AID 1347060; cut-off not given, nearly all actives have AC50 up to about 26 µM); conditions: CellTiter-Glo ATP luminescence
[10] = viability loss in pontine glioma line – cell-based, SU-DIPG-XIII, MIPE4.0, CellTiter-Glo, qHTS, dose response (AID 1347061; cut-off not given, nearly all actives have AC50 up to about 37 µM;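 further: cells exposed to compound for 48 hours before readout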); conditions: CellTiter-Glo ATP luminescence
[11] = viability loss in pontine glioma line – cell-based, SU-DIPG-XIII, MIPE5.0, CellTiter-Glo, qHTS, dose response (AID 1347064; cut-off not given, nearly all actives have AC50 up to about 23 µM); conditions: CellTiter-Glo ATP luminescence
[12] = viability loss in pontine glioma line – cell-based, SU-DIPG-XXV, MIPE5.0, CellTiter-Glo, qHTS, dose response (AID 1347065; cut-off not given, nearly all actives have AC50 up to about 26 µM;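 further: cells exposed to compound for 48 hours before ATP readout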); conditions: CellTiter-Glo ATP luminescence
[13] = JHH-DIPG-1 glioma cell viability, MIPE5.0 library, CellTiter-Glo luminescence, qHTS (AID 1347067; cut-off not given, nearly all actives have AC50 up to about 26 µM;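 further: cells exposed to compound for 48 hours before readout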); conditions: JHH-DIPG-1 glioma viability, CellTiter-Glo ATP luminescence
[14] = growth inhibition of DIPG cells – cell-based, MIPE5.0 library, qHTS (AID 1347068; cut-off not given, nearly all actives have IC50 up to about 30 µM); conditions: SU-DIPG-XXV viability
[15] = target: ATP-dependent translocase ABCB1 (Homo sapiens) (UniProt P08183); test: P-glycoprotein substrate transport blockade – cell-based (AID 377; in the data active means fluorescence slope change above about 50%); conditions: MDR1-expressing cells, fluorescent substrate accumulation slope; stronger effect = higher value; concentration not given here
Chain of ATP-dependent translocase ABCB1 (Homo sapiens) (P08183 whole entry, looked up): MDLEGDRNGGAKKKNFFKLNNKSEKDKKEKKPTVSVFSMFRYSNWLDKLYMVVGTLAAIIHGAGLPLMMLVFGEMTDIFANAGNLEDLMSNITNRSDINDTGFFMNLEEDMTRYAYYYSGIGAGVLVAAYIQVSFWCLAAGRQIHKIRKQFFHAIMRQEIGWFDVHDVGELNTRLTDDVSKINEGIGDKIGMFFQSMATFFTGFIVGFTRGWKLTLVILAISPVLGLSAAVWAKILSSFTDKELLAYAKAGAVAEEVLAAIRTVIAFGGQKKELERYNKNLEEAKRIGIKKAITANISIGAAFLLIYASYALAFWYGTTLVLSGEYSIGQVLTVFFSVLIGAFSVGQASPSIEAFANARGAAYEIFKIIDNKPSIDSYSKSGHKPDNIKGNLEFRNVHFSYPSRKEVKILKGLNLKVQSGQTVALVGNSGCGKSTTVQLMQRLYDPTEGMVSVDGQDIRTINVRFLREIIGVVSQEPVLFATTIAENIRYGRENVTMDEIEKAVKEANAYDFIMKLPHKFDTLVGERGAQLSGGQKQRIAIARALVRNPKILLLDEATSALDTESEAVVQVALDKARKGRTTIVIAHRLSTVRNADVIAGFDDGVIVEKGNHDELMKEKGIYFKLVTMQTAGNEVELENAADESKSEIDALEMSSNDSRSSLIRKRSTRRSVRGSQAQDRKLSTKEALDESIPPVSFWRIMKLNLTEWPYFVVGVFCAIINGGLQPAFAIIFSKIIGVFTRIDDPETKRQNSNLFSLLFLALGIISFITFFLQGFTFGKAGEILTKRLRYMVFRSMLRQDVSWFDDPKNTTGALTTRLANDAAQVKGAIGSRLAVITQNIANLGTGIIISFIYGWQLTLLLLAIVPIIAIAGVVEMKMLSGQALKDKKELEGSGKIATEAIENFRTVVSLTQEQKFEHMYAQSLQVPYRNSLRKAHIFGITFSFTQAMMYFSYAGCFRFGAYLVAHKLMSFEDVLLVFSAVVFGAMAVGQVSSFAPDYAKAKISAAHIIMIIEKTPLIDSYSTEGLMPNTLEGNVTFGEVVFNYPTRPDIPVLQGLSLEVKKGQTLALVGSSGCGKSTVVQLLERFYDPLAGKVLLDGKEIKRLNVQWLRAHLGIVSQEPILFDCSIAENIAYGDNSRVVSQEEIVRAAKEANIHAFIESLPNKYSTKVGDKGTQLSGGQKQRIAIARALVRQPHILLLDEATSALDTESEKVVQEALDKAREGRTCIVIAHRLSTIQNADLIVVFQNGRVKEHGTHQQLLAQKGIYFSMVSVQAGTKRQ

[16] = GFP-Q80 aggregate reduction, neuronal-like cells, cell-based, NGF-treated PC12, GFPQ80 (AID 1614); conditions: PC12 NGF-treated GFP-polyQ80 inclusion reduction;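 further: lower means fewer inclusions and 0 means no inclusions at all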
[17] = viability loss in pontine glioma line – cell-based, SU-DIPG-IV, MIPE4.0, CellTiter-Glo, qHTS, dose response (AID 1347063; cut-off not given, nearly all actives have AC50 up to about 30 µM;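 further: compound exposure lasted 48 hours before the viability readout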); conditions: CellTiter-Glo ATP luminescence
[18] = chitosan synthesis blockers in C. neoformans – flow cytometry, Cibacron Brilliant Red staining (AID 1347148; call rule not given here;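 further: compound exposure lasted three days at 37 degrees C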); conditions: Cryptococcus neoformans chitosan, stronger effect = lower value; at 10 µM unless noted

Clc1ccccc1CN1CCc2sccc2C1
active: viability decrease (inhibition) [7] 70.5%
inactive: z-score [1] 0.918 | insulin secretion stimulation [2] -2.1% | viability decrease [3] 13.8% | tube area decrease [4] 5.4% | GLP1 secretion stimulation [5] -2.6% | inhibition of viability [6] 3.9% | viability decrease (inhibition) [8] 32.4% | outcome [9] | outcome [10] | outcome [11] | outcome [12] | outcome [13] | outcome [14]

Cc1ccc(/C(=C\CN2CCCC2)c2ccccn2)cc1
active: fluorescence slope change [15] 91.4% | insulin secretion stimulation [2] 24% | viability decrease (inhibition) [7] 6.5%
inactive: viability decrease [3] -2.3% | tube area decrease [4] -2.9% | GLP1 secretion stimulation [5] -2.1% | inhibition of viability [6] -50.9% | viability decrease (inhibition) [8] -45.1%
2: inclusion score [16]

CS(=O)(=O)c1ccc([C@@H](O)[C@@H](CF)NC(=O)C(Cl)Cl)cc1
inactive: insulin secretion stimulation [2] 1.8% | viability decrease [3] -7.1% | tube area decrease [4] 10.2% | GLP1 secretion stimulation [5] 0.9% | inhibition of viability [6] 14.2% | viability decrease (inhibition) [7] 17.1% | viability decrease (inhibition) [8] 13.6%

O=C(O)COCCN1CCN(C(c2ccccc2)c2ccc(Cl)cc2)CC1 (stereo unspecified)
inactive: fluorescence slope change [15] 28.7% | insulin secretion stimulation [2] 4.3% | viability decrease [3] -8.4% | tube area decrease [4] 2.5% | GLP1 secretion stimulation [5] 1.4% | inhibition of viability [6] 11.2% | viability decrease (inhibition) [7] -6.6% | viability decrease (inhibition) [8] 8.8% | outcome [10] | outcome [17]

O=C(O)c1cn(C2CC2)c2cc(N3CCNCC3)c(F)cc2c1=O
inactive: insulin secretion stimulation [2] -0.6% | viability decrease [3] -4.5% | tube area decrease [4] -29.4% | GLP1 secretion stimulation [5] 1.9% | inhibition of viability [6] 8.6% | viability decrease (inhibition) [7] 12.3% | viability decrease (inhibition) [8] -5% | outcome [9] | outcome [10] | outcome [11] | outcome [12] | outcome [13] | outcome [14]
2: inclusion score [16]
active: fluorescence slope change [15] 54.5%

CC(C)(C(=O)O)c1ccc(C(O)CCCN2CCC(C(O)(c3ccccc3)c3ccccc3)CC2)cc1 (stereo unspecified)
inactive: insulin secretion stimulation [2] 2.1% | viability decrease [3] 1.3% | tube area decrease [4] -20.5% | GLP1 secretion stimulation [5] -2.2% | inhibition of viability [6] -3.77% | viability decrease (inhibition) [7] 33.1% | viability decrease (inhibition) [8] -0.4%

CC(C)c1c(C(=O)Nc2ccccc2)c(-c2ccccc2)c(-c2ccc(F)cc2)n1CC[C@@H](O)C[C@@H](O)CC(=O)O
active: viability decrease [3] 95.5% | tube area decrease [4] 67.8% | inhibition of viability [6] 81.6% | viability decrease (inhibition) [7] 96.3% | viability decrease (inhibition) [8] 68.1%
inactive: insulin secretion stimulation [2] 3.7% | GLP1 secretion stimulation [5] 5.8% | outcome [11] | outcome [14]

CN(C)C(=N)N=C(N)N
inactive: insulin secretion stimulation [2] -2.3% | viability decrease [3] -7% | tube area decrease [4] -11.5% | GLP1 secretion stimulation [5] 3.1% | inhibition of viability [6] -25.7% | viability decrease (inhibition) [7] 17% | viability decrease (inhibition) [8] -1.55%

CC(C)(C)CC(C)(C)c1ccc(OCCOCC[N+](C)(C)Cc2ccccc2)cc1
active: fluorescence slope change [15] 152% | viability decrease [3] 102% | tube area decrease [4] 110% | GLP1 secretion stimulation [5] 89.6% | inhibition of viability [6] 103% | viability decrease (inhibition) [7] 145% | viability decrease (inhibition) [8] 106%
inactive: insulin secretion stimulation [2] 4.2%

O=S(=O)(c1cccc2cnccc12)N1CCCNCC1
inactive: insulin secretion stimulation [2] 4.95% | viability decrease [3] 18.1% | tube area decrease [4] -19.8% | GLP1 secretion stimulation [5] -2.6% | inhibition of viability [6] 24.3% | viability decrease (inhibition) [7] -4.3% | viability decrease (inhibition) [8] 15.4% | outcome [9] | outcome [10] | outcome [11] | outcome [12] | outcome [13] | outcome [14]
active: fold fluorescence [18] 2.56 [at 137.3 µM]

CC(C)(C)c1ccc(C(O)CCCN2CCC(C(O)(c3ccccc3)c3ccccc3)CC2)cc1 (stereo unspecified)
inactive: insulin secretion stimulation [2] 5.9%
active: fluorescence slope change [15] 182% | viability decrease [3] 101% | tube area decrease [4] 98.4% | GLP1 secretion stimulation [5] 70% | inhibition of viability [6] 102% | viability decrease (inhibition) [7] 142% | viability decrease (inhibition) [8] 103%

C[N+]1(C)CCC(OC(=O)C(O)(c2ccccc2)C2CCCC2)C1 (stereo unspecified)
inactive: z-score [1] -0.121 | insulin secretion stimulation [2] 1.8% | viability decrease [3] -4% | tube area decrease [4] -0.8% | GLP1 secretion stimulation [5] -0.5% | inhibition of viability [6] 11.3% | viability decrease (inhibition) [7] -15.2% | viability decrease (inhibition) [8] 2%

CC(C)n1c(/C=C/[C@@H](O)C[C@@H](O)CC(=O)O)c(-c2ccc(F)cc2)c2ccccc21
active: viability decrease [3] 97.8% | tube area decrease [4] 100% | inhibition of viability [6] 88.8% | viability decrease (inhibition) [7] 111% | viability decrease (inhibition) [8] 50.2%
inactive: insulin secretion stimulation [2] 3.6% | GLP1 secretion stimulation [5] 1.4%

NCCCC(O)(P(=O)(O)O)P(=O)(O)O
inactive: insulin secretion stimulation [2] 2.3% | viability decrease [3] 6.9% | tube area decrease [4] -27.4% | GLP1 secretion stimulation [5] 1.2% | inhibition of viability [6] 1.17% | viability decrease (inhibition) [7] -1.7% | viability decrease (inhibition) [8] -3.8% | outcome [9] | outcome [10] | outcome [11] | outcome [12] | outcome [13] | outcome [14]
